The source of these data is the supplement of paper PMC13380429.

Values without a mark were called inactive.

The experiment has as its system Vero E6 infected with SARS-CoV-2. In words: inhibition of SARS-CoV-2 cytopathic effect; higher = more antiviral protection, active = above 15. The following applies: 100 nM; 48 h.
On to `NS(=O)(=O)c1cc(C(=O)O)c(NCc2ccco2)cc1Cl` [furosemide], for which the “inhibition of SARS-CoV-2 cytopathic effect” value (from here on “inhibition”) is -1.4%.

Consider `CCN1CCCC(OC(=O)C(c2ccccc2)c2ccccc2)C1` (stereo not given) [piperidolate], for which the “inhibition” value was -7.85%. Regarding `N=C(N)S/C=C\C(=O)O`, the “inhibition” value is -2.6%. `c1ccc(N2CCN(CCCOc3ccc4c(c3)OCO4)CC2)cc1`: the “inhibition” value is -4.95%. The value for `COc1cc(NC(=O)c2ccc(-c3ccc(Cl)cc3)o2)cc(OC)c1` was 0.76%. The value for `CC(C)(C)c1cc(NC(=O)Nc2ccc(-c3cn4c(n3)sc3cc(OCCN5CCOCC5)ccc34)cc2)no1` [quizartinib] was 0.83%.

Regarding `Cc1ccc(S(=O)(=O)Nc2ccc3c(c2)c(C(=O)C(F)(F)F)cn3CC(=O)N[C@@H](CC(C)C)C(=O)O)cc1`, the “inhibition” value was -1.37%. The value for `CCCCN(CCCC)CC(O)c1cc(Cl)cc2c1-c1ccc(Cl)cc1/C2=C/c1ccc(Cl)cc1` (stereo not given) [lumefantrine] was 2.25%; that for `NCCNc1ccc(NCCN)c2c1C(=O)c1ccncc1C2=O` [pixantrone] was -1.63%; that for `CCOC(=O)c1ccc(O)cc1` [ethyl-paraben] was -1.2%. The value for `N=C(N)SCCc1c[nH]cn1` [imetit] was -2.84%; that for `CN[C@@H]1[C@@H](O)[C@@H](O[C@@H]2[C@@H](O)[C@H](O[C@H]3OC(CN)=CC[C@H]3N)[C@@H](N)C[C@H]2N)OC[C@]1(C)O` [Sisomicin (sulfate)] was 0.885%.

As to `CO[C@@H]1[C@H](O)[C@@H](CO)O[C@H]1n1cnc2c(NC3CCCCC3)ncnc21`, the “inhibition” value was 8.69%. The value for `NC(=O)[C@H]1CCS[C@@H]2C[C@]3(CCCN3C(=O)Cc3ccc(NC(=O)COc4ccc(Cl)cc4Cl)cc3)C(=O)N12` was 1.37%; that for `CN(C)CCCCSC(=N)N` was -2.41%. The value for `C/C(=N\NC(=N)N)c1cc(NC(=O)CCCCCCCCC(=O)Nc2cc(/C(C)=N/NC(=N)N)cc(/C(C)=N/NC(=N)N)c2)cc(/C(C)=N/NC(=N)N)c1` [semapimod] was 5.39%.

In the case of `C[C@]12CCC(=O)C=C1[C@@H]1C[C@@H]1[C@H]1[C@@H]3[C@@H]4C[C@@H]4[C@@]4(CCC(=O)O4)[C@@]3(C)CC[C@@H]12` [drospirenone], the “inhibition” value is -3.16%. Under `CC(=O)N1N=C(c2ccc(N)cc2)c2cc3c(cc2C[C@H]1C)OCO3` [talampanel] stands 0.91%; under `O=C(O)C(=O)c1cn(Cc2ccccc2)c2ccc(-c3ccc(OC(F)(F)F)cc3)cc12` [tiplaxtinin], 3.44%. Under `OCCn1cc(-c2ccc3c(c2)CC/C3=N\O)c(-c2ccncc2)n1` stands 8.46%; under `O=C(O)c1ccc(-n2nc(-c3ccccc3O)nc2-c2ccccc2O)cc1` [deferasirox], -1.32%. The value for `CC(C)CCC[C@@H](C)[C@H]1CC[C@H]2[C@@H]3CCC4=CC(=NO)CC[C@]4(C)[C@H]3CC[C@]12C` [olesoxime] was -0.33%; that for `Oc1ccc2c(c1)CC[C@H](c1ccccc1)[C@@H]2c1ccc(OCCN2CCCC2)cc1` [lasofoxifene] was 0.8%; that for `Cc1cc(O)c2c(c1)C(=O)c1cc(O)cc(O)c1C2=O` [emodin] was -1.79%.

On to `CN1CCC(=C2c3ccccc3CCn3c(C=O)cnc32)CC1` [alcaftadine], for which the “inhibition” value was -2.72%. Turning to `C[C@@H]1C/C=C/C=C/C=C/C=C/[C@H](O[C@@H]2O[C@H](C)[C@@H](O)[C@H](N)[C@@H]2O)C[C@@H]2O[C@](O)(C[C@@H](O)C[C@H]3O[C@@H]3/C=C/C(=O)O1)C[C@H](O)[C@H]2C(=O)O` [natamycin], the “inhibition” value is -2.28%. Turning to `CC[C@]1(O)C[C@@H]2CN(CCc3c([nH]c4ccccc34)[C@@](C(=O)OC)(c3cc4c(cc3OC)N(C)[C@H]3[C@@](O)(C(=O)OC)[C@H](OC(C)=O)[C@]5(CC)C=CCN6CC[C@]43[C@@H]65)C2)C1` [Vinblastine (sulfate)], the “inhibition” value is -0.03%.

As for `CC(C(=O)O)c1ccc(N2Cc3ccccc3C2=O)cc1` (stereo not given) [indoprofen], the “inhibition” value is 0.86%. `NCC(=O)Nc1ccc(-n2nc(C(F)(F)F)cc2-c2ccc3c(ccc4ccccc43)c2)cc1`: the “inhibition” value is 2.09%.

For the compound `CN1Cc2c(N)cccc2C(c2ccccc2)C1` (stereo not given) [nomifensine], the “inhibition” value is 2.41%.
